Laboratory results published in PubChem BioAssay.

Each compound was assayed on Wnt5a (protein binding on small-molecule microarray) (assay: small molecules binding Wnt5a protein – biophysical, small-molecule microarray, 635/667 nm fluorescence, primary screen (AID 1142;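 also: fluorescence read at 667 nm with signal to noise per printed feature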)). Settings: 635 nm fluorescence, higher = more signal.

Point of comparison: `Cc1ccc(S[C@]2(C(=O)NC3CC3)CC(=O)N(Cc3ccccc3)[C@@H]2c2ccc(CO)cc2)cc1`, composite z-score -0.144. Against it:
- COCC(=C=CC[C@@H](O)c1ccc(CO)o1)CCO — higher, 0.0507
- CC(C)N1C(=O)c2ccccc2[C@@H](C(=O)NCCCN(C)C)[C@@H]1c1ccc(CO)cc1 — higher, -0.0882
- C=C[C@@H](COC(C)=O)N(Cc1ccc([N+](=O)[O-])cc1)S(=O)(=O)c1ccc(Br)cc1 — higher, 0.191
- CC(C)C(=C=CC[C@@H](O)c1ccccc1OCCO)C[C@@H](O)c1ccccn1 — higher, -0.0212
- C=CCNC(=O)[C@@H]1[C@H]2C(=O)O[C@H](c3ccccc3)[C@H](c3ccccc3)N2[C@H](c2ccc(O)cc2)[C@@]12C(=O)N(C(=O)OCCOC)c1ccccc12 — higher, 0.0795
- CC(C)(C)OC(=O)CC[C@@]1(C(=O)NCCN2CCOCC2)N=C(c2ccc(OCCCO)cc2)O[C@@H]1c1ccccc1 — higher, 0.739
- N#Cc1ccc(NN2C(C(O)C3CCCCC3)C=CC3C(=O)N(c4ccccc4)C(=O)C32)cc1 (stereo not given) — higher, 0.4
- C=CCN1C(=O)[C@]2(O[C@H](CCO)[C@@H]([Si](C)(C)c3ccc(OC)cc3)[C@@H]2C)c2cc(NC(=O)[C@H](C)O)ccc21 — higher, 0.276
- O=C1O[C@H](c2ccccc2)[C@H](c2ccccc2)N2[C@H]1[C@@H](C(=O)N1CCN(c3ncccn3)CC1)[C@]1(C(=O)Nc3ccccc31)[C@H]2c1ccc(OCCO)cc1 — higher, 0.505
- O=C1OCCC/C=C\[C@H]2OC34C=CCN(Cn5nnc6ccccc65)C(=O)[C@H]3N(CCCCCO)C(=O)[C@@H]4C12 (stereo not given in full) — lower, -0.883
- COc1cc2c(cc1OC)CN(C(=O)[C@@H]1[C@H]3C(=O)O[C@H](c4ccccc4)[C@H](c4ccccc4)N3[C@H](c3ccccc3OCCO)[C@@]13C(=O)Nc1ccc(C#CCNC(N)=O)cc13)CC2 — higher, 0.38
- COC(=O)[C@@]1(Cc2ccccc2)[C@H]2c3cc(C(=O)N4CCCC4)n(C)c3C[C@H]2CN1C(=O)c1ccccc1 — higher, 0.0131
- O=C1O[C@H](c2ccccc2)[C@H](c2ccccc2)N2[C@H]1[C@@H](C(=O)Nc1nc3ccccc3s1)[C@]1(C(=O)Nc3ccccc31)[C@H]2c1ccc(O)cc1 — higher, 0.0365
- CCN(CC)c1ccc(N2CC=CC34O[C@@H]5C=CCCOC(=O)C5[C@H]3C(=O)N(CCCCCO)[C@@H]4C2=O)cc1 (stereo not given in full) — higher, 0.0385
- COCCOC(=O)N1C(=O)[C@@]2(c3cc(C#CCC(C(=O)OC)C(=O)OC)ccc31)[C@H](c1ccc(O)cc1)N1[C@H](c3ccccc3)[C@H](c3ccccc3)OC(=O)[C@H]1[C@@H]2C(N)=O — higher, 0.641
- NC(=O)NCC#Cc1ccc2c(c1)[C@]1(C(=O)N2)[C@H](C(=O)N2CCCCCCC2)[C@H]2C(=O)O[C@H](c3ccccc3)[C@H](c3ccccc3)N2[C@@H]1c1ccc(OCCO)cc1 — higher, 0.683
- CC(C)N1CC=CC23O[C@@H]4C=CCOC(=O)[C@@H]4[C@H]2C(=O)N(CCO)[C@@H]3C1=O (stereo not given in full) — lower, -0.967
- COc1ccc(CCNC(=O)[C@@]2(c3ccc([N+](=O)[O-])cc3)CC(=O)N(CC34CC5CC(CC(C5)C3)C4)[C@@H]2c2ccc(CO)cc2)cc1 — higher, 0.145
- COCCOC(=O)N1C(=O)[C@@]2(c3ccccc31)[C@H](C(=O)NC[C@H](O)c1ccccc1)[C@H]1C(=O)O[C@H](c3ccccc3)[C@H](c3ccccc3)N1[C@@H]2c1ccc(OCCO)cc1 — higher, 0.788
- COc1ccc(C(O)C2C=CC3C(=O)NC(=O)C3N2Nc2ccccn2)cc1OCc1ccccc1 (stereo not given) — higher, -0.125
- COCCOC(=O)N1C(=O)[C@@]2(c3cc(C#CC4=CCCCC4)ccc31)[C@H](C(=O)NC[C@H](O)c1ccccc1)[C@H]1C(=O)O[C@H](c3ccccc3)[C@H](c3ccccc3)N1[C@@H]2c1ccc(O)cc1 — higher, 0.236
- COc1ccc([Si](C)(C)[C@@H]2[C@@H](CCn3cc([C@H](O)c4ccccc4)nn3)O[C@]3(C(=O)N(Cc4ccc(N5C(=O)c6cccc7cccc5c67)cc4)c4ccccc43)[C@H]2C)cc1 — lower, -0.179
- [N-]=[N+]=NCc1ccccc1C[C@]1(C(=O)O)N=C(c2ccc(OCCCO)cc2)O[C@H]1c1ccccc1CN=[N+]=[N-] — higher, -0.0602
- CC(C)NC(=O)[C@@H]1c2ccccc2C(=O)N(Cc2ccccc2)[C@H]1c1ccc(CO)cc1 — higher, -0.0365
- COCCOC(=O)N1C(=O)[C@@]2(c3cc(C#CCNC(N)=O)ccc31)[C@H](c1ccccc1OCCO)N1[C@H](c3ccccc3)[C@H](c3ccccc3)OC(=O)[C@H]1[C@@H]2C(N)=O — higher, 0.116
- O=C1C2C=CC(C(O)c3ccc(B(O)O)cc3)N(Nc3ccccc3)C2C(=O)N1c1ccccc1 (stereo not given) — higher, -0.0341
- COC(=O)[C@@]1(Cc2ccc(F)cc2)[C@H]2c3cc(C(=O)N(C)C)n(CCc4ccccn4)c3C[C@H]2CN1C(=O)c1ccccc1 — higher, 1.9
- O=C1C2C=CC(C(O)c3ccc(F)cc3)N(Nc3ccccc3)C2C(=O)N1c1ccccc1 (stereo not given) — higher, 0.137
- Cc1cc(C)c(C(O)C2C=CC3C(=O)N(C)C(=O)C3N2Nc2ccccc2)c(C)c1 (stereo not given) — higher, 0.701
- [N-]=[N+]=NCc1ccccc1C[C@]1(C(=O)NCCN2CCOCC2)N=C(c2ccc(OCCCO)cc2)O[C@H]1c1ccccc1N=[N+]=[N-] — higher, 0.152
- O=C(OCCF)C1=CCC(c2cccc(Cl)c2)O1 (stereo not given) — higher, 0.236
- [N-]=[N+]=NCc1ccccc1C[C@]1(C(=O)NCC(O)CO)N=C(c2ccc(OCCCO)cc2)O[C@H]1c1ccccc1N=[N+]=[N-] (stereo not given in full) — higher, 0.376
- COCC1=C2[C@@H](CCc3ccccc3)OB(O)C[C@@H]2[C@@H]2C(=O)N(Cc3ccccc3)C(=O)[C@@H]2C1 — higher, 0.278
- [N-]=[N+]=Nc1ccccc1[C@H]1OC(c2ccc(OCCCO)cc2)=N[C@@]1(CCS(=O)(=O)c1ccccc1)C(=O)O — higher, 0.296
